Screening data (PubChem BioAssay)
Sampled rows, rich in hits. Any-hit rate of the full collection: about 5.4%.
ALR H2O2 inh: blocks human ALR sulfhydryl oxidase activity; P55789; purified ALR, DTT oxidation, H2O2 HRP-luminol luminescence; inhibition, % (no concentration beside the values); hit rate 3.8% among 290,000;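 active = mean replicate inhibition above about 79%, with every replicate also reaching it, limit read from the data; inconclusive = only one of the two criteria met; inactive = mean below limit and not every replicate reaching it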
Target sequence (P55789 whole entry, looked up): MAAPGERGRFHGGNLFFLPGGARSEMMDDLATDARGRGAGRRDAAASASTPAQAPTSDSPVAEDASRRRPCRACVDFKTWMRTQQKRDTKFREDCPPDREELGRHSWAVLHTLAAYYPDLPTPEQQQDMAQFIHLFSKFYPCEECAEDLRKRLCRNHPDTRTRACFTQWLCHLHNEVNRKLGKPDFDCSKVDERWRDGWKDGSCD
PHOSPHO1 inh: inhibitors of human PHOSPHO1 phosphatase. Q8TCT1. recombinant PHOSPHO1, absorbance phosphatase assay. inhibition, % at 13.3 µM. hit rate 1.1% among 290,000. AID 1565; in the data active = inhibition above about 60%
Target sequence (Q8TCT1 whole entry, looked up): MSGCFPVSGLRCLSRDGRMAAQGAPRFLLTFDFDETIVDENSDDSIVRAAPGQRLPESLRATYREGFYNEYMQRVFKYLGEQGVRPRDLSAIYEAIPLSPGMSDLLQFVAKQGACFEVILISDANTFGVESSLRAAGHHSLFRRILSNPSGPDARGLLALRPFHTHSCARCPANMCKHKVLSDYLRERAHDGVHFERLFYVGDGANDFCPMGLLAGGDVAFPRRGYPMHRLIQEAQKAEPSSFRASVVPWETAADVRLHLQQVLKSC
rCAG binder: r(CAG) repeat RNA binding. TO-PRO-1 dye displacement fluorescence. inhibition, % at 3 µM. hit rate 1.3% among 370,000;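 active = inhibition above the plate cutoff, the mean of all test compounds on that plate plus 3 SD, cut at about 35% in these data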;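 note: higher means more dye released from RNA so lower well fluorescence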
aDG glyco act: increases alpha dystroglycan glycosylation. hit rate 0.22% among 360,000. activation, % at 10 µM. Pro5-aDG cells, alpha-DG glycosylation AlphaScreen (IIH6); 0% Pro5, 100% B10-LARGE cell signal. AID 624168;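 active = activation of at least 8% versus controls, or a plate z-score of at least 8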;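 note: Pro5 are CHO cells carrying HIG-tagged alpha-DG that lacks glycosylation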
A3G deaminase: inhibitors of human APOBEC3G DNA deaminase; Q9HC16; recombinant A3G, ssDNA deamination FAM/TAMRA fluorescence; inhibition, % at 20 µM; hit rate 0.28% among 330,000;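 active = inhibition of at least 40% at 20 µM, with no more than 30% in the related APOBEC3A deaminase screen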
A3A deaminase: inhibitors of human APOBEC3A DNA deaminase; P31941; recombinant A3A, FAM/TAMRA ssDNA deamination fluorescence; inhibition, % at 20 µM; hit rate 0.41% among 330,000; AID 493011;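 active = at least 40% inhibition at 20 µM here, with at most 30% in a related deaminase screen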
Target sequence (P31941 whole entry, looked up): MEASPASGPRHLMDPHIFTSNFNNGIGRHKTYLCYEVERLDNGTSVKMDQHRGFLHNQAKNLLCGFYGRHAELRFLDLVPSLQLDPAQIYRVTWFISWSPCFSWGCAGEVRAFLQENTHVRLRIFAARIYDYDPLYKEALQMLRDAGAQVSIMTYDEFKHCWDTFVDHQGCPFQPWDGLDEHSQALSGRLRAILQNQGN
Of the large screens only hits and unclear results are named; the others gave an inactive call.

CC(=O)Nc1n[nH]c(=S)s1	none (no result: ALR H2O2 inh, PHOSPHO1 inh, A3G deaminase, A3A deaminase)
Cc1cc(=O)[nH]c(SCC(=O)Nc2ccc(F)cc2)c1C#N	ALR H2O2 inh 91
CC(=O)Nc1ccc(S(=O)(=O)Nc2nc3ccccc3nc2Sc2nncn2C)cc1	ALR H2O2 inh 99
Cc1c(O)ccc2c(CN3CCOCC3)cc(=O)oc12	ALR H2O2 inh 88
O=C(O)CC/C(=N\Nc1ccccc1[N+](=O)[O-])c1cccs1	ALR H2O2 inh 98.4 (no result: rCAG binder)
COc1cc(Cl)c(C)cc1NC(=O)c1ccc2c(SCC(=O)O)c3c(nc2c1)CCCC3	none (no result: ALR H2O2 inh)
O=C1CSC(c2ccccn2)N1c1cccc(Cl)c1 (configuration not stated)	ALR H2O2 inh 99
Cc1ccccc1NC(=S)N(CCN1CCCCCC1)Cc1cccs1	none
Cc1nc(C(=O)N2CCCC(Nc3ccc(C)c(C)c3)C2)cs1 (configuration not stated)	ALR H2O2 inh 99.0
Cc1ncc(CSc2nc3ccccc3[nH]2)c(N)n1	ALR H2O2 inh 88
COc1cccc2[nH]c(-c3ccccn3)nc12	none (no result: ALR H2O2 inh, PHOSPHO1 inh, aDG glyco act, A3G deaminase, A3A deaminase)
COc1ccc(-c2nc(CS(=O)(=O)CC(=O)NC3CCC(C)CC3)c(C)o2)cc1 (configuration not stated)	ALR H2O2 inh 98.5
COc1ccc(CC(=O)NCc2n[nH]c(=S)n2C)cc1	ALR H2O2 inh 96.6
COc1ccc(-c2cc(-c3n[nH]c(=S)n3-c3ccccc3OC)[nH]n2)cc1	ALR H2O2 inh 88, PHOSPHO1 inh 67
O=C(O)COn1c(-c2ccccc2)nc2ccc([N+](=O)[O-])cc21	none
COC(=O)[C@]12C[C@H](CC(=O)NCc3ccccc3)C(=O)N(Cc3ccccc3)C1=C[C@H](C(C)C)O[C@@H]2C1CC1	none (no result: ALR H2O2 inh, PHOSPHO1 inh, aDG glyco act, A3G deaminase, A3A deaminase)
COC(=O)[C@]12C[C@H](CC(=O)N3CCN(C(=O)c4ccco4)CC3)C(=O)N(Cc3ccco3)C1=C[C@H](C1CCCC1)O[C@@H]2C	none (no result: ALR H2O2 inh, PHOSPHO1 inh, aDG glyco act, A3G deaminase, A3A deaminase)
Cc1[nH]c(C)c(S(=O)(=O)NCc2ccc(N(C)C)cc2)c1C(=O)N1CCCC1	ALR H2O2 inh 98
COC(=O)[C@@]12C[C@@H](CC(=O)NCc3ccc(OC)c(OC)c3)C(=O)N(Cc3ccccc3)C1=CCC(C)(C)C2	none (no result: ALR H2O2 inh, PHOSPHO1 inh, A3G deaminase, A3A deaminase)
CN1/C(=C/C=C(/C#N)C(N)=O)C(C)(C)c2ccccc21	ALR H2O2 inh 92.0
O=C(NC1CC1)c1sccc1-n1cccc1	ALR H2O2 inh 100
Cc1ccc(C2=CCN(C)C(=O)N2c2ccc([N+](=O)[O-])cc2)cc1	none (no result: ALR H2O2 inh, PHOSPHO1 inh, aDG glyco act, A3G deaminase, A3A deaminase)
Cc1ccc2nc3c(c(Nc4ccc5c(c4)OCCO5)c2c1)CCC3	ALR H2O2 inh 98
Cc1ccc(OC[C@@H](O)CN2CCC(C(O)(c3ccccc3)c3ccccc3)CC2)cc1	none (no result: ALR H2O2 inh, PHOSPHO1 inh, aDG glyco act, A3G deaminase, A3A deaminase)
O=C1C2CCCCN2C(=O)N1CCCN1CCN(c2cccc(C(F)(F)F)c2)CC1 (configuration not stated)	none (no result: ALR H2O2 inh, PHOSPHO1 inh, A3G deaminase, A3A deaminase)
Nn1c(=S)[nH]nc(Cc2ccc(O)cc2)c1=O	ALR H2O2 inh 80
NS(=O)(=O)c1ccc(NC(=O)c2ccc(S(=O)(=O)N3CCc4ccccc43)cc2)cc1	none
O=C(NCCCN1CCCC1)c1ccc2c(Cl)c3c(nc2c1)CCCC3	ALR H2O2 inh 94.2
Cc1[nH]c(=S)c(C#N)c(C)c1C(=O)Nc1ccccc1	PHOSPHO1 inh 95.0 (no result: ALR H2O2 inh)
O=C(O)/C=C/C(=O)Nc1ccc(C2(c3ccc(NC(=O)/C=C/C(=O)O)cc3)c3ccccc3-c3ccccc32)cc1	ALR H2O2 inh 97.7
CC(=O)Nc1ccc(OCC(O)CN2CCN(c3ccc(C)c(Cl)c3)CC2)cc1 (configuration not stated)	ALR H2O2 inh 98
N#Cc1ccc(CSc2nnc(NC(=O)c3ccc(=O)[nH]c3)s2)cc1	ALR H2O2 inh 91.8
COc1ccc(C(=O)NCCN2C(=O)C3C4C=CC(C4)C3C2=O)cc1OC (configuration not stated)	none (no result: ALR H2O2 inh, PHOSPHO1 inh, aDG glyco act, A3G deaminase, A3A deaminase)
Cc1ccc(C(=O)NC(C)c2ccc(-n3ccnc3)cc2)cc1 (configuration not stated)	none
O=C(COc1ccccc1)NCCSCc1ccco1	ALR H2O2 inh 81.9
CS(=O)(=O)N1Cc2ccccc2CC1C(=O)O (configuration not stated)	none
CN1C(=O)[C@@]2(O[C@H]3C=CC=CN3C3=C2C(=O)CCC3)c2cc([N+](=O)[O-])ccc21	none (no result: ALR H2O2 inh, PHOSPHO1 inh, aDG glyco act, A3G deaminase, A3A deaminase)
CCN(CCNC(=O)CC1Oc2ccccc2NC1=O)c1ccccc1 (configuration not stated)	ALR H2O2 inh 97
O=C(CN1CCCc2ccccc21)NCCc1ccc(F)cc1	ALR H2O2 inh 108
O=C(NC(=S)NNC(=O)[C@H]1C[C@@H]1c1ccccc1)c1cccc(F)c1	ALR H2O2 inh 98
CC1C/C=C/C=C/C=C/C=C/C(O[C@@H]2O[C@H](C)[C@@H](O)[C@H](N)[C@@H]2O)CC2OC(O)(CC(O)CC3OC3/C=C/C(=O)O1)CC(O)C2C(=O)O (some centres not stated)	none (no result: ALR H2O2 inh, aDG glyco act, A3G deaminase, A3A deaminase)
O=C(NCc1n[nH]c(=S)n1-c1ccc([N+](=O)[O-])cc1)c1ccc(S(=O)(=O)N2CCOCC2)cc1	none (no result: ALR H2O2 inh)
O=[N+]([O-])c1cccnc1N1CCN(c2ccc(F)cc2)CC1	ALR H2O2 inh 98
CCCCS(=O)(=O)N1CCCc2nc(C)c(C)cc21	none (no result: ALR H2O2 inh, PHOSPHO1 inh, aDG glyco act, A3G deaminase, A3A deaminase)
CC1=C/C(=N\Nc2ccccc2[N+](=O)[O-])CC(C)(C)C1	ALR H2O2 inh 98
O=C(O)c1ccccc1C(=O)Nc1ccc(Nc2ccc([N+](=O)[O-])cc2[N+](=O)[O-])cc1	ALR H2O2 inh 96
COc1ccccc1C(=O)NC1CCCCN(Cc2cccc(F)c2)C1=O (configuration not stated)	none (no result: ALR H2O2 inh, PHOSPHO1 inh, aDG glyco act, A3G deaminase, A3A deaminase)
COc1c(C)cccc1C(=O)Nc1ccc(CN2CCCCC2)cc1	ALR H2O2 inh 94
Cc1cc2c(=O)n(C)c(SCC(=O)Nc3cccc(O)c3)nc2s1	ALR H2O2 inh 99
O=C(Nc1ccc2ccccc2c1)NC1CCCCN(Cc2ccc(Cl)cc2)C1=O (configuration not stated)	none (no result: ALR H2O2 inh, PHOSPHO1 inh, aDG glyco act, A3G deaminase, A3A deaminase)
O=C(c1ccc2snnc2c1)N1CCCCC1	none
O=C(CN1CCN(c2ccc(O)cc2)CC1)Nc1cc([N+](=O)[O-])ccc1Cl	ALR H2O2 inh 98.9
C#CCNC(=O)C[C@@H]1C[C@@]2(C(=O)OC)CCCCC=C2N(CCC2=CCCCC2)C1=O	none (no result: ALR H2O2 inh, PHOSPHO1 inh, A3G deaminase, A3A deaminase)
CCCCC(=O)NC(=S)NNC(=O)CCc1ccccc1	none
COC(=O)[C@]12C[C@H](CC(=O)NCC34CC5CC(CC(C5)C3)C4)C(=O)N(CCC3=CCCCC3)C1=C[C@H](COCc1ccccc1)O[C@@H]2C	none (no result: ALR H2O2 inh, PHOSPHO1 inh, aDG glyco act, A3G deaminase, A3A deaminase)
COc1ccc(NC2CCCN(C(=O)CCN3Cc4ccccc4C3=O)C2)cc1 (configuration not stated)	ALR H2O2 inh 99
COCCNC(=O)C1(C)CCCN(Cc2cc(-c3ccccc3)on2)C1 (configuration not stated)	none (no result: ALR H2O2 inh, PHOSPHO1 inh, A3G deaminase, A3A deaminase)
S=c1[nH]nc(-c2cccnc2)o1	PHOSPHO1 inh 89.5
CCn1nc(NS(=O)(=O)c2ccccc2[N+](=O)[O-])c2cc3ccc(C)cc3nc21	none (no result: rCAG binder)
